From the supplement of paper PMC12350171
Structures can show the parent of a compound that is named as a salt.

What follows are compounds tested on Haemophilus parainfluenzae (assay: growth AUC normalised to DMSO control (fraction of control); higher = less growth inhibition, active = hit call of the paper). Conditions: 20 µM;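 active = AUC significantly below DMSO controls by Student t-fit with adjusted P under 0.01; inactive = not significantly reduced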.
In short: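 Three biological replicates were carried out, with OD578 read hourly for 24 h. Before inoculation at a starting OD578 of 0.01, pathogens were passaged anaerobically twice; plates were pre-reduced mGAM containing 20 μM compound and 1% DMSO, sealed with breathable membranes, and the Haemophilus parainfluenzae medium carried added hemin and NAD. Area under each growth curve was calculated by the trapezoidal rule up to the exponential-to-stationary transition and normalised to DMSO controls on the same plate.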

SMILES | growth AUC normalised to DMSO control
C[C@@H]1C[C@H]2[C@@H]3C[C@H](F)C4=CC(=O)C=C[C@]4(C)[C@@]3(F)[C@@H](O)C[C@]2(C)[C@@]1(O)C(=O)CO [Flumethasone] | 1 (inactive)
NNc1nncc2ccccc12 [Hydralazine hydrochloride] | 1.03 (inactive)
NC(=O)OCC(O)COc1ccc(Cl)cc1 (centres undefined) [Chlorphensin carbamate] | 1.01 (inactive)
O=C(CCCCC(=O)Nc1c(I)cc(I)c(C(=O)O)c1I)Nc1c(I)cc(I)c(C(=O)O)c1I [Iodipamide] | 1.01 (inactive)
N=C(NCCCCCCNC(=N)NC(=N)Nc1ccc(Cl)cc1)NC(=N)Nc1ccc(Cl)cc1 [Chlorhexidine] | 0.139 (active)
COc1cc(C(=O)OCCCN2CCCN(CCCOC(=O)c3cc(OC)c(OC)c(OC)c3)CC2)cc(OC)c1OC [Dilazep dihydrochloride] | 0.97 (inactive)
Nc1ccc(C(=O)O)c(O)c1 [Aminosalicylic acid] | 1.09 (inactive)
CC(C)C(=O)c1c(C(C)C)nn2ccccc12 [Ibudilast] | 0.811 (inactive)
CN1CCCCC1CCN1c2ccccc2Sc2ccc([S+](C)[O-])cc21 (centres undefined) [Mesoridazine besylate] | 0.987 (inactive)
CN1CC2c3ccccc3Oc3ccc(Cl)cc3C2C1 (centres undefined) [Asenapine maleate] | 0.851 (active)
CC(C(=O)O)c1cccc(Oc2ccccc2)c1 (centres undefined) [Fenoprofen calcium salt dihydrate] | 0.945 (inactive)
COc1ccccc1OCC(O)CO (centres undefined) [Guaifenesin] | 1.04 (inactive)
CN1CCN(C(c2ccccc2)c2ccc(Cl)cc2)CC1 (centres undefined) [Chlorcyclizine hydrochloride] | 0.982 (inactive)
COC(=O)C1=C(C)NC(C)=C(C(=O)OCCN(C)Cc2ccccc2)C1c1cccc([N+](=O)[O-])c1 (centres undefined) [Nicardipine hydrochloride] | 1.01 (inactive)
Cc1onc(-c2c(Cl)cccc2Cl)c1C(=O)N[C@@H]1C(=O)N2[C@@H]1SC(C)(C)[C@@H]2C(=O)O [Dicloxacillin sodium salt hydrate] | 0.893 (inactive)
CN1CCN(C2=Nc3cc(Cl)ccc3Nc3ccccc32)CC1 [Clozapine] | 1.02 (inactive)
C[C@@H]1C[C@H]2[C@@H]3C[C@H](F)C4=CC(=O)C=C[C@]4(C)[C@@]3(Cl)[C@@H](O)C[C@]2(C)[C@H]1C(=O)COC(=O)C(C)(C)C [Clocortolone pivalate] | 1.73 (inactive)
Cc1c(N(C)CS(=O)(=O)O)c(=O)n(-c2ccccc2)n1C [Dipyrone sodium salt] | 1.02 (inactive)
CCCCc1oc2ccccc2c1C(=O)c1cc(I)c(OCCN(CC)CC)c(I)c1 [Amiodarone hydrochloride] | 0.96 (inactive)
CN[C@H](CC(C)C)C(=O)N[C@H]1C(=O)N[C@@H](CC(N)=O)C(=O)N[C@H]2C(=O)N[C@H]3C(=O)N[C@H](C(=O)N[C@H](C(=O)O)c4cc(O)cc(O)c4-c4cc3ccc4O)[C@H](O)c3ccc(c(Cl)c3)Oc3cc2cc(c3O[C@@H]2O[C@H](CO)[C@@H](O)[C@H](O)[C@H]2O[C@H]2C[C@](C)(N)[C@H](O)[C@H](C)O2)Oc2ccc(cc2Cl)[C@H]1O [Vancomycin hydrochloride] | 1.01 (inactive)
CS(=O)(=O)OCCCCOS(C)(=O)=O [Busulfan] | 1 (inactive)
Nc1ccn([C@@H]2O[C@H](CO)[C@@H](O)C2(F)F)c(=O)n1 [Gemcitabine] | 1.1 (inactive)
CC(N)C12CC3CC(CC(C3)C1)C2 (centres undefined) [Rimantadine hydrochloride] | 0.933 (inactive)
Clc1ccc2c(c1)C(N1CCNCC1)=Nc1ccccc1O2 [Amoxapine] | 0.963 (inactive)
C(=C\c1ccccc1)/CN1CCN(C(c2ccccc2)c2ccccc2)CC1 [Cinnarizine] | 0.817 (inactive)
Cc1nccn1CC1CCc2c(c3ccccc3n2C)C1=O (centres undefined) [Ondansetron hydrochloride] | 1.07 (inactive)
O=C1OCCN1/N=C/c1ccc([N+](=O)[O-])o1 [Furazolidone] | 0.361 (active)
O=c1[nH]c(=O)n([C@H]2C[C@H](O)[C@@H](CO)O2)cc1F [Floxuridine] | 0.0967 (active)
C#C[C@]1(O)CC[C@H]2[C@@H]3CCC4=CC(=O)CC[C@@H]4[C@H]3CC[C@@]21CC [(D-) Norgestrel] | 0.969 (inactive)
